Records with an inconclusive call do not appear. Activity calls are given as the source filed them. The call rests on the fitted dose curve; in most records, active means well fitted curve in the direction sought with a large enough effect; inconclusive means small, poorly fitted or top-dose-only effect, or another doubt; inactive means no such curve, though single readings can be large; an effect the other way counts as inactive or inconclusive.
Experiments:
[1] = target: ATP-dependent 6-phosphofructokinase (Trypanosoma brucei brucei) (UniProt O15648); assay: qHTS Assay to Find Inhibitors of T. brucei phosphofructokinase: hit validation (AID 492961);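 further: luminescence reports ADP formed as PFK phosphorylates fructose-6-phosphate with ATP; on the % scale 0 is the no-effect control and ±100 the full control effect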
ATP-dependent 6-phosphofructokinase (Trypanosoma brucei brucei), sequence (O15648 whole entry, looked up): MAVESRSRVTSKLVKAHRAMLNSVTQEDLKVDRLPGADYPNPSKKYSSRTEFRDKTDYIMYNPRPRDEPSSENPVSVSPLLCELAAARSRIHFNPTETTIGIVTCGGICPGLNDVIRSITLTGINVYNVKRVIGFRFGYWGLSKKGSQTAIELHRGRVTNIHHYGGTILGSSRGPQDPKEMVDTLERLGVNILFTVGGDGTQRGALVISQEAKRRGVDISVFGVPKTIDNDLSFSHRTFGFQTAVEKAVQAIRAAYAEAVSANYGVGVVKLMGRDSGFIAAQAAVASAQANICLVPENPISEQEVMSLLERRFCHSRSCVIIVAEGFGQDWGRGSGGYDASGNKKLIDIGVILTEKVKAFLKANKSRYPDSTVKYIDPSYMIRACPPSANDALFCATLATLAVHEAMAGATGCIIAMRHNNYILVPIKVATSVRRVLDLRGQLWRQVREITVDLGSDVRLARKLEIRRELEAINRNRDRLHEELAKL
Procedure, shortened: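 Percent activity derived from corrected luminescence, normalized between 0x and 1x enzyme controls, then fitted to concentration-response curves. Conditions: 1.25 nM PFK, 0.1 mM ATP, 0.5 mM F6P, 45 min RT.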

[2] = target: Ubiquitin carboxyl-terminal hydrolase 1 (Homo sapiens) (UniProt O94782); assay: Inhibitors of USP1/UAF1: Pilot qHTS (AID 504865); further: potency means the concentration at half of the fitted maximal effect; nearly all actives have a fitted effect of over 35% in size
Ubiquitin carboxyl-terminal hydrolase 1 (Homo sapiens), sequence (O94782 whole entry, looked up): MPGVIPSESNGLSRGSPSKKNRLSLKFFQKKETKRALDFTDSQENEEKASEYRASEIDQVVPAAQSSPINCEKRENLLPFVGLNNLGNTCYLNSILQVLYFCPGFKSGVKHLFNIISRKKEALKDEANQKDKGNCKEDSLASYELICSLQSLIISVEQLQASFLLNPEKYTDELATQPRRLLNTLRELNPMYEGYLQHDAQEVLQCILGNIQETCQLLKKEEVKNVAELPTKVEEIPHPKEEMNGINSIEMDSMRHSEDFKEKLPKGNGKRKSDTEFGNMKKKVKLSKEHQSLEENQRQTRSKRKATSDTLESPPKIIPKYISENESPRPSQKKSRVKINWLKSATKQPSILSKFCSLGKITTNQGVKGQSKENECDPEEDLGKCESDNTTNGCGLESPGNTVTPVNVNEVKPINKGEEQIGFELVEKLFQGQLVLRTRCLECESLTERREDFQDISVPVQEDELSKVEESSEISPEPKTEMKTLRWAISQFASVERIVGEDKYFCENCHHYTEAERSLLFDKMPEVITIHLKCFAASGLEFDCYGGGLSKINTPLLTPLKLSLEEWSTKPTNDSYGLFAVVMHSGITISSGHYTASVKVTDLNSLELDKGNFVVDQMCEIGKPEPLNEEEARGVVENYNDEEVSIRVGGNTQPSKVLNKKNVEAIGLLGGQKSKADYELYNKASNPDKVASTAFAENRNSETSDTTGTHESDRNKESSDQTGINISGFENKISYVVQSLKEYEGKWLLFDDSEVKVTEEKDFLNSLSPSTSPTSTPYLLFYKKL
Procedure, shortened: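 Kinetic fluorescence assay: 1nM USP1/UAF1, 15 min compound preincubation, then 150nM Ub-Rho; 480/540 nm.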

[3] = target: Luciferin 4-monooxygenase (Photinus pyralis) (UniProt P08659); assay: Biochemical firefly luciferase enzyme assay for NPC (AID 624030); further: potency means the concentration at half of the fitted maximal effect; nearly all actives have a fitted effect of over 70% in size
Luciferin 4-monooxygenase (Photinus pyralis), sequence (P08659 whole entry, looked up): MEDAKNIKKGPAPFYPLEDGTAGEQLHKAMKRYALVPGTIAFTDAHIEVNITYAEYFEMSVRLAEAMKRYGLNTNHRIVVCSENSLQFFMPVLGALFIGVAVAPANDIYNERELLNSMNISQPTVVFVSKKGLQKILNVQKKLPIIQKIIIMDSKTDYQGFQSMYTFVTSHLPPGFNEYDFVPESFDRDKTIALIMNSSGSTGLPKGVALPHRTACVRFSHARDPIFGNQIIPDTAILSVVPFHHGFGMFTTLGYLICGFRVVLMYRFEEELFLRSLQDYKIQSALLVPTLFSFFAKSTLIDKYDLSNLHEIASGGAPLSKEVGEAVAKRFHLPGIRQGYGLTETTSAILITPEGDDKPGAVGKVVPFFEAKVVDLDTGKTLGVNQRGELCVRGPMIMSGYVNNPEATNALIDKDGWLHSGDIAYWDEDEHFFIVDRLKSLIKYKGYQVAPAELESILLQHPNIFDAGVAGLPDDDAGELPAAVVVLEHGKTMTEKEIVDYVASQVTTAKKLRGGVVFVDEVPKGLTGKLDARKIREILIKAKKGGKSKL
Procedure, shortened: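 Counter-screen for direct inhibition of the luciferase enzyme by approved-drug library compounds, run at 10 nM enzyme in 50 mM Tris acetate (final). Luminescence was read within 5 min of enzyme-buffer addition and normalized to PTC124 versus DMSO (0%).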

[4] = S16 Schwann cell viability assay (CellTiter-Glo assay) (AID 624031);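 further: cellular ATP luminescence as a viability measure; plate controls were DMSO-treated cells for no effect and cell-free wells for full effect; nearly all actives have a fitted effect of over 70% in size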
Procedure, shortened: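 CellTiter-Glo ATP luminescence counter-screen in untransfected S16 rat Schwann cells, 24h compound exposure at 37 degree Celsius after overnight seeding (500-750 cells/well); response scaled between cell-free wells and DMSO (0% activity), curves classed by r2 and magnitude.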

[5] = S16 Schwann cell PMP22 intronic element firefly luciferase assay (AID 624032);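 further: plate controls were DMSO for no effect and PTC124 positive control mean for full effect; nearly all actives have a fitted effect of over 30% in size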
Procedure, shortened: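 Rat S16 Schwann cells stably carrying a PMP22 intronic element-driven Fluc reporter were seeded overnight, then exposed to compounds for 24 h at 37 °C. Luminescence was normalized to PTC124 (positive control) and DMSO (0% activity).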

[6] = Confirmatory screen GU Rhodamine qHTS for Zika virus inhibitors qHTS (AID 1347157); further: potency means the concentration at half of the fitted maximal effect; nearly all actives have a fitted effect of over 70% in size
Procedure, shortened: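 Unlinked NS2B/NS3, 25 nM; Rhod110 peptide, 1.5 microM; compounds, up to 114 microM. Reaction run 15 min at RT in 10 mM Tris-HCl pH 8.0, 0.01% Tween 20; kinetic fluorescence change fitted with a 4-parameter Hill model.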

[7] = Confirmatory screen NINDS Rhodamine qHTS for Zika virus inhibitors (AID 1347161); further: potency means the concentration at half of the fitted maximal effect; nearly all actives have a fitted effect of over 60% in size
Procedure, shortened: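 Kinetic fluorescence (Ex 480 nm, Em 540 nm) over 15 min with 1.5 microM Rhodamine110 peptide and 25 nM linked protease.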

[8] = Tertiary RLuc qRT-PCR qHTS assay for Zika virus inhibitors (AID 1347169); further: top concentration of the series differs between compounds; on the % scale 0 is the no-effect control and ±100 the full control effect; nearly all actives have a fitted effect of over 55% in size
Procedure, shortened: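 Orthogonal cell-based infection assay using recombinant ZIKV-RLuc (Cambodian) in Vero cells; compound added prior to virus at MOI 1-2. Incubation lasts 48-72 hrs at 37 degrees C before live-cell Renilla substrate is added and luminescence measured.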

[9] = qHTS profiling for inhibitors of Plasmodium falciparum proliferation (AID 504749);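 further: 0% = DMSO vehicle and full inhibition = artemisinin control; nearly all actives have a fitted effect of over 60% in size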; conditions: P. falciparum in erythrocytes, SYBR Green DNA, 72 h, at 28.7 µM (top of the series)
Procedure, shortened: (§1)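 Quantitative HTS: compounds pinned into medium, infected erythrocytes added (0.3% parasitemia, 2.5% hematocrit), 72 h culture at 37 C under 5% CO2. Saponin/Triton lysis with SYBR Green I, overnight RT, then fluorescence read.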

3D7 = assay: as above; conditions: P. falciparum in erythrocytes, SYBR Green DNA, 72 h; series mostly up to 28.7 µM
Procedure, shortened: as §1

AA1029 = assay: as above; conditions: P. falciparum in erythrocytes, SYBR Green DNA, 72 h; series mostly up to 28.7 µM
Procedure, shortened: as §1

AS120 = assay: as above; conditions: P. falciparum in erythrocytes, SYBR Green DNA, 72 h; series mostly up to 28.7 µM
Procedure, shortened: as §1

ATS189 = assay: as above; conditions: P. falciparum in erythrocytes, SYBR Green DNA, 72 h; series mostly up to 28.7 µM
Procedure, shortened: as §1

ATS95 = assay: as above; conditions: P. falciparum in erythrocytes, SYBR Green DNA, 72 h; series mostly up to 28.7 µM
Procedure, shortened: as §1

C2A = assay: as above; conditions: P. falciparum in erythrocytes, SYBR Green DNA, 72 h; series mostly up to 28.7 µM
Procedure, shortened: as §1

CP185 = assay: as above; conditions: P. falciparum in erythrocytes, SYBR Green DNA, 72 h; series mostly up to 28.7 µM
Procedure, shortened: as §1

CP191 = assay: as above; conditions: P. falciparum in erythrocytes, SYBR Green DNA, 72 h; series mostly up to 28.7 µM
Procedure, shortened: as §1

CP192 = assay: as above; conditions: P. falciparum in erythrocytes, SYBR Green DNA, 72 h; series mostly up to 28.7 µM
Procedure, shortened: as §1

CP194 = assay: as above; conditions: P. falciparum in erythrocytes, SYBR Green DNA, 72 h; series mostly up to 28.7 µM
Procedure, shortened: as §1

CP201 = assay: as above; conditions: P. falciparum in erythrocytes, SYBR Green DNA, 72 h; series mostly up to 28.7 µM
Procedure, shortened: as §1

CP211 = assay: as above; conditions: P. falciparum in erythrocytes, SYBR Green DNA, 72 h; series mostly up to 28.7 µM
Procedure, shortened: as §1

CP217 = assay: as above; conditions: P. falciparum in erythrocytes, SYBR Green DNA, 72 h; series mostly up to 28.7 µM
Procedure, shortened: as §1

CP237 = assay: as above; conditions: P. falciparum in erythrocytes, SYBR Green DNA, 72 h; series mostly up to 28.7 µM
Procedure, shortened: as §1

CP238 = assay: as above; conditions: P. falciparum in erythrocytes, SYBR Green DNA, 72 h; series mostly up to 28.7 µM
Procedure, shortened: as §1

CP250 = assay: as above; conditions: P. falciparum in erythrocytes, SYBR Green DNA, 72 h; series mostly up to 28.7 µM
Procedure, shortened: as §1

CP252 = assay: as above; conditions: P. falciparum in erythrocytes, SYBR Green DNA, 72 h; series mostly up to 28.7 µM
Procedure, shortened: as §1

CP256 = assay: as above; conditions: P. falciparum in erythrocytes, SYBR Green DNA, 72 h; series mostly up to 28.7 µM
Procedure, shortened: as §1

CP260 = assay: as above; conditions: P. falciparum in erythrocytes, SYBR Green DNA, 72 h; series mostly up to 28.7 µM
Procedure, shortened: as §1

CP262 = assay: as above; conditions: P. falciparum in erythrocytes, SYBR Green DNA, 72 h; series mostly up to 28.7 µM
Procedure, shortened: as §1

CP265 = assay: as above; conditions: P. falciparum in erythrocytes, SYBR Green DNA, 72 h; series mostly up to 28.7 µM
Procedure, shortened: as §1

CP266 = assay: as above; conditions: P. falciparum in erythrocytes, SYBR Green DNA, 72 h; series mostly up to 28.7 µM
Procedure, shortened: as §1

CP268 = assay: as above; conditions: P. falciparum in erythrocytes, SYBR Green DNA, 72 h; series mostly up to 28.7 µM
Procedure, shortened: as §1

CP269 = assay: as above; conditions: P. falciparum in erythrocytes, SYBR Green DNA, 72 h; series mostly up to 28.7 µM
Procedure, shortened: as §1

CP286 = assay: as above; conditions: P. falciparum in erythrocytes, SYBR Green DNA, 72 h; series mostly up to 28.7 µM
Procedure, shortened: as §1

CP291 = assay: as above; conditions: P. falciparum in erythrocytes, SYBR Green DNA, 72 h; series mostly up to 28.7 µM
Procedure, shortened: as §1

CP297 = assay: as above; conditions: P. falciparum in erythrocytes, SYBR Green DNA, 72 h; series mostly up to 28.7 µM
Procedure, shortened: as §1

CP305 = assay: as above; conditions: P. falciparum in erythrocytes, SYBR Green DNA, 72 h; series mostly up to 28.7 µM
Procedure, shortened: as §1

CP315 = assay: as above; conditions: P. falciparum in erythrocytes, SYBR Green DNA, 72 h; series mostly up to 28.7 µM
Procedure, shortened: as §1

CP325 = assay: as above; conditions: P. falciparum in erythrocytes, SYBR Green DNA, 72 h; series mostly up to 28.7 µM
Procedure, shortened: as §1

CP329 = assay: as above; conditions: P. falciparum in erythrocytes, SYBR Green DNA, 72 h; series mostly up to 28.7 µM
Procedure, shortened: as §1

CP335 = assay: as above; conditions: P. falciparum in erythrocytes, SYBR Green DNA, 72 h; series mostly up to 28.7 µM
Procedure, shortened: as §1

DFO2036 = assay: as above; conditions: P. falciparum in erythrocytes, SYBR Green DNA, 72 h; series mostly up to 28.7 µM
Procedure, shortened: as §1

DIV14 = assay: as above; conditions: P. falciparum in erythrocytes, SYBR Green DNA, 72 h; series mostly up to 28.7 µM
Procedure, shortened: as §1

DIV17 = assay: as above; conditions: P. falciparum in erythrocytes, SYBR Green DNA, 72 h; series mostly up to 28.7 µM
Procedure, shortened: as §1

DIV30 = assay: as above; conditions: P. falciparum in erythrocytes, SYBR Green DNA, 72 h; series mostly up to 28.7 µM
Procedure, shortened: as §1

ECU = assay: as above; conditions: P. falciparum in erythrocytes, SYBR Green DNA, 72 h; series mostly up to 28.7 µM
Procedure, shortened: as §1

FAB9 = assay: as above; conditions: P. falciparum in erythrocytes, SYBR Green DNA, 72 h; series mostly up to 28.7 µM
Procedure, shortened: as §1

GB4 = assay: as above; conditions: P. falciparum in erythrocytes, SYBR Green DNA, 72 h; series mostly up to 28.7 µM
Procedure, shortened: as §1

JCK = assay: as above; conditions: P. falciparum in erythrocytes, SYBR Green DNA, 72 h; series mostly up to 28.7 µM
Procedure, shortened: as §1

N140 = assay: as above; conditions: P. falciparum in erythrocytes, SYBR Green DNA, 72 h; series mostly up to 28.7 µM
Procedure, shortened: as §1

P93_24 = assay: as above; conditions: P. falciparum in erythrocytes, SYBR Green DNA, 72 h; series mostly up to 28.7 µM
Procedure, shortened: as §1

P94_40 = assay: as above; conditions: P. falciparum in erythrocytes, SYBR Green DNA, 72 h; series mostly up to 28.7 µM
Procedure, shortened: as §1

PAD = assay: as above; conditions: P. falciparum in erythrocytes, SYBR Green DNA, 72 h; series mostly up to 28.7 µM
Procedure, shortened: as §1

PC15 = assay: as above; conditions: P. falciparum in erythrocytes, SYBR Green DNA, 72 h; series mostly up to 28.7 µM
Procedure, shortened: as §1

PC26 = assay: as above; conditions: P. falciparum in erythrocytes, SYBR Green DNA, 72 h; series mostly up to 28.7 µM
Procedure, shortened: as §1

PC49 = assay: as above; conditions: P. falciparum in erythrocytes, SYBR Green DNA, 72 h; series mostly up to 28.7 µM
Procedure, shortened: as §1

SC27B = assay: as above; conditions: P. falciparum in erythrocytes, SYBR Green DNA, 72 h; series mostly up to 28.7 µM
Procedure, shortened: as §1

TAB109 = assay: as above; conditions: P. falciparum in erythrocytes, SYBR Green DNA, 72 h; series mostly up to 28.7 µM
Procedure, shortened: as §1

TAB113 = assay: as above; conditions: P. falciparum in erythrocytes, SYBR Green DNA, 72 h; series mostly up to 28.7 µM
Procedure, shortened: as §1

TAB165 = assay: as above; conditions: P. falciparum in erythrocytes, SYBR Green DNA, 72 h; series mostly up to 28.7 µM
Procedure, shortened: as §1

CC(C)(O)c1ccccc1CC[C@H](SCC1(CC(=O)O)CC1)c1cccc(/C=C/c2ccc3ccc(Cl)cc3n2)c1
active: Potency [2] 39.8 µM | Potency [3] 11.4 µM | Potency [6] 11.2 µM | Potency [7] 22.4 µM
inactive: outcome [1] | outcome [4] | Potency [5] | Potency [8] | activity, negative = inhibition ([9]; parasite line A) -2.01% | activity, negative = inhibition ([9]; parasite line B) -18.3% | Potency (3D7) | Potency (AA1029) | Potency (AS120) | Potency (ATS189) | Potency (ATS95) | Potency (C2A) | Potency (CP185) | Potency (CP191) | Potency (CP192) | Potency (CP194) | Potency (CP201) | Potency (CP211) | Potency (CP217) | Potency (CP237) | Potency (CP238) | Potency (CP250) | Potency (CP252) | Potency (CP256) | Potency (CP260) | Potency (CP262) | Potency (CP265) | Potency (CP266) | Potency (CP268) | Potency (CP269) | Potency (CP286) | Potency (CP291) | Potency (CP297) | Potency (CP305) | Potency (CP315) | Potency (CP325) | Potency (CP329) | Potency (CP335) | Potency (DFO2036) | Potency (DIV14) | Potency (DIV17) | Potency (DIV30) | Potency (ECU) | Potency (FAB9) | Potency (GB4) | Potency (JCK) | Potency (N140) | Potency (P93_24) | Potency (P94_40) | Potency (PAD) | Potency (PC15) | Potency (PC26) | Potency (PC49) | Potency (SC27B) | Potency (TAB109) | Potency (TAB113) | Potency (TAB165)
